Source: PubChem BioAssay
IL1B secr inh = inhibitors of inflammasome signaling (IL-1 beta secretion) | activity change, % at 57.5 µM | hit rate 4.7% among 360,000 | THP-1 LPS/ATP IL-1B secretion, AlphaLISA, 16 h; hits give low values; in the data active = activity change below about -50%; inconclusive = mostly about -30% to -49%
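Secreted IL-1B measured by AlphaLISA bead assay after 16 h compound exposure of THP-1 cells; compounds (final up to 57.5 uM) added 1 h before LPS (250 ng/mL) and ATP (1.25 mM) stimulation; lower signal means less secretion.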
TDP1 cell CPT = growth inhibition of DT40 Tdp1-/-;hTDP1 cells with camptothecin (screen for TDP1 inhibitors) | chicken DT40 Tdp1-/-;hTDP1 cells + 20 nM CPT, ATP luminescence, 48 h | Potency, µM (highest dose often 46.2 µM), inactives show at the highest dose activity change, negative = growth inhibition, most hits filed as inhibitors | hit rate 12% among 420,000; also: potency is read from the fitted curve at half-maximal effect; nearly all actives have a fitted effect of over 55% in size
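Cell growth measured by CellTiter-Glo luminescence after a minimum 48 h, 37 C compound exposure with 20 nM CPT in Tdp1-knockout DT40 cells stably expressing hTDP1, seeded 400/well; qHTS titration format.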
DT40 TDP1 no CPT = qHTS for Inhibitors of human tyrosyl-DNA phosphodiesterase 1 (TDP1): qHTS in cells in absence of CPT; DT40 Tdp1-/- hTDP1 cells, no CPT, ATP luminescence, 48 h; hit rate 15% among 420,000; Potency, µM (highest dose often 46.2 µM), for inactives: at the top dose activity change, negative = growth inhibition, usual class: inhibitors; also: potency is read from the fitted curve at half-maximal effect; nearly all actives have a fitted effect of over 55% in size
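Luminescent ATP content (CellTiter-Glo) served as the growth readout. Knockout chicken DT40 cells expressing human TDP1 were exposed to compounds without camptothecin for a minimum 48 hr at 37 °C.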
HT1080-NT tox = kills 2HG-producing HT-1080-NT fibrosarcoma cells | HT-1080-NT fibrosarcoma viability, CellTiter-Glo ATP luminescence, 48 h | Potency, µM (series often up to 46.1 µM), without a hit: at the highest dose activity, negative = less viability, actives largely listed as cytotoxic | hit rate 1.6% among 360,000 | AID 686970;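 also: NT is the 2HG producing partner of a matched IDH1 knockdown line; potency is read from the fitted curve at half-maximal effect; 0% = DMSO-treated cells and -100% = media-only wells without cells; nearly all actives have a fitted effect of over 55% in size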
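Read-out is CellTiter-Glo luminescence after 10 minutes at room temperature, following 48 hours' compound treatment of HT-1080-NT cells (750 cells/well, RPMI, 5% FBS, 37 degrees C).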
HT1080 IDH1KD tx = kills HT-1080 cells with IDH1 knockdown. HT-1080 IDH1 knockdown viability, ATP luminescence, 48 h. Potency, µM (series often up to 46.1 µM), for inactives: at the top dose activity, negative = toxicity, hits mostly cytotoxic. hit rate 2% among 360,000. AID 686971;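 also: potency is read from the fitted curve at half-maximal effect; 0% = DMSO wells and -100% = cell-free medium wells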
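Using the IDH1-knockdown HT-1080 line run in the same batch and compound series as the NT line, viability after 48 h at 37 °C was determined by CellTiter-Glo luminescence and expressed as % activity.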
uPA generation = inhibitors of cell surface uPA generation; cell surface uPA generation assay, qHTS; Potency, µM (series often up to 38.3 µM), without a hit: top-dose activity change, negative = inhibition, most hits filed as inhibitors; hit rate 0.31% among 330,000; active = well fitted inhibition curve with a large enough effect; inconclusive = small, poorly fitted or top-dose-only effect; inactive = no such curve, though single readings can be large or run the other way; tested in mouse RAW 264.7 cells; also: potency is read from the fitted curve at half-maximal effect; nearly all actives have a fitted effect of over 55% in size
Active calls of the source: *; u = inconclusive; x = no result given; [ ] = remark or other dose. This is a sample that favours compounds with a hit; in the whole collection about 19% have one here. Unless noted, calls follow the shape of the dose curve; as a rule, active = well fitted curve in the direction sought with a large enough effect; inconclusive = small, poorly fitted or top-dose-only effect, or another doubt; inactive = no such curve, though single readings can be large; an effect the other way counts as inactive or inconclusive. Unless noted, % is scaled to controls: 0 for no effect and ±100 for the full control effect.

SMILES	IL1B secr inh	TDP1 cell CPT	DT40 TDP1 no CPT	HT1080-NT tox	HT1080 IDH1KD tx	uPA generation
Cc1cc(C)n(-c2nc(SCC(=O)O)c3c4c(sc3n2)COC(C)(C)C4)n1	54.1	u	u	-2.1%	-18.8%	-4.0%
COc1cc2c(c(OC)c1OC)-c1ccc(SC)c(=O)cc1C(NC=O)CC2 (configuration not stated)	29.7	0.13µM*	0.164µM*	0.0461µM*	u	-10.6%
COc1ccc(S(=O)(=O)Nc2cc(C)on2)cc1	12.6	15.6%	2.2%	20.0%	9.7%	-0.7%
CC(=O)Nc1ccc(O)c(-c2nc3ccccc3s2)c1	-13.3	-8.6%	u	-2.5%	-20.3%	-10.3%
CS(=O)(=O)c1ccc(C(=O)OCC(=O)NCC2CCCO2)cc1[N+](=O)[O-] (configuration not stated)	x	10µM*	7.94µM*	x	x	x
CN1CCN(C(=O)/C=C/c2c(F)cccc2Cl)CC1	-4.1	1.6%	12.2%	21.4%	18.6%	-4.8%
CC1(C(=O)NCc2cccnc2)CCN1C(=O)Cc1cccs1 (configuration not stated)	34.9	-0.5%	16.9%	17.5%	19.8%	x
CCn1ncc(/C=C/C(=O)Nc2c(C)nn(Cc3ccc(Cl)cc3Cl)c2C)c1C	u	14.6µM*	14.6µM*	u	u	x
CCN(CC(=O)NCc1ccc(Cl)cc1)C(=O)c1ccc(S(=O)(=O)N(C)C)cc1	41.1	4.7%	-16.6%	2.9%	4.9%	1.3%
COc1ccc(C(=O)Nc2ccc(NC(=O)c3cccs3)cc2)cc1Cl	6.1	14.6µM*	18.4µM*	-1.3%	-1.2%	-2.5%
O=c1[nH]/c(=C\c2ccc([N+](=O)[O-])cc2)c(=O)[nH]/c1=C\c1ccc([N+](=O)[O-])cc1	x	u	-29.6%	x	x	x
COc1ccccc1NC(=O)Cn1cnc2c(oc3nc4c(cc32)CCCC4)c1=O	-24.0	u	-25.0%	u	17.9%	5.5%
O=S(=O)(N(Cc1ccccc1)[C@@H](CO)Cc1ccccc1)N(Cc1ccccc1)[C@@H](CO)Cc1ccccc1	16.5	u	5.62µM*	-23.7%	-5.3%	18.3%
Cc1nc2sccn2c(=O)c1CCN1CCC(=C(c2ccccc2)c2ccc(F)cc2)CC1	x	13.3µM*	11.9µM*	x	x	x
COC(=O)c1c(C)sc(-c2c(-c3ccc4c(c3)OCCO4)[nH]c3c2c(=O)[nH]c(=O)n3C)c1O	x	u	20.6µM*	x	x	x
Cn1c(=O)c2c(nc(NCCCO)n2C/C=C/c2ccccc2)n(C)c1=O	-1.5	18.4µM*	18.4µM*	-16.9%	-3.3%	5.2%
CCN(CC)c1ccc(C=C(c2nnnn2-c2ccccc2)c2nnnn2-c2ccccc2)cc1	-7.3	u	10.3µM*	11.8%	15.0%	6.1%
C=CCCC(=O)Nc1nc(C)c(-c2csc(Nc3cc(OC)ccc3OC)n2)s1	-3.3	2.59µM*	2.59µM*	7.31µM*	7.31µM*	u
CCCN1CCc2[nH]c(=S)[nH]c(=O)c2C1	14.9	-0.9%	-32.7%	5.3%	11.2%	6.0%
COC(=O)CSc1nnc2n1C(C)(C)Cc1ccccc1-2	-11.5	-0.6%	9.9%	9.4%	5.0%	x
CC(C)(C)C(=O)Nc1ccc(C(=O)NCc2cccnc2)cc1	-4.2	5.7%	-4.8%	16.5%	11.7%	2.2%
c1cncc(Nc2nc(-c3cccnc3)cs2)c1	-7.1	-8.3%	-29.4%	7.1%	0.0%	x
COc1ccc(C(=O)N2CCC3(CC2)CN(C(=O)Nc2cccc(C#N)c2)C3)cc1	x	-13.1%	u	x	x	x
COc1cccc(Nc2nc(N)nc(-c3oc4ccccc4c3C)n2)c1	-70.6*	6.51µM*	8.2µM*	10µM*	7.94µM*	x
Cc1ccc(NC(=O)c2cc(N3CCOCC3)nc3ccccc23)cc1	-5.3	23.1µM*	u	10µM*	u	x
SMILES	IL1B secr inh	TDP1 cell CPT	DT40 TDP1 no CPT	HT1080-NT tox	HT1080 IDH1KD tx	uPA generation
Cc1cccc(C)c1OCc1cc(C(=O)NC2CCC2)no1	-9.5	-7.9%	-12.2%	10.8%	15.6%	-0.9%
O=S(=O)(c1ccccc1)C1CC1(c1ccccc1)c1ccccc1 (configuration not stated)	-13.2	u	u	-5.9%	-12.0%	-2.8%
CCc1c(C2CC2)ncn1Cc1cccc(-c2ccccc2)c1	-59.8*	1.84µM*	1.84µM*	20.6µM*	16.4µM*	x
O=C(CN1CCN(c2nc(-c3ccccc3)cs2)CC1)NNC(=O)c1ccc(Br)cc1	22.1	u	-23.0%	1.3%	-8.8%	-2.1%
C[C@]12C=CC(=O)C=C1CC[C@@H]1[C@@H]2[C@@H](O)C[C@@]2(C)[C@H]1CC[C@]2(O)C(=O)COC(=O)CCC(=O)NCCc1ccc(O)cc1	-56.3*	-24.9%	-15.4%	u	u	-0.7%
C=Cc1ccc(CSc2cc(C)nc3nc(C)nn23)cc1	68.6	u	u	-9.4%	-11.2%	u
CC(C)(C)c1csc(NC(=O)Cn2c(=O)oc3ccccc32)n1	14.8	16.4µM*	u	-5.8%	-18.4%	3.5%
CCCC(=O)N/C(N)=N/c1nc(C)c2cc(C)ccc2n1	-20.4	18.4µM*	23.1µM*	1.7%	-15.6%	4.6%
CCOC(=O)C1(C)CCN1C(=O)c1ccc(F)c(Cl)c1 (configuration not stated)	16.0	-29.7%	-15.9%	20.5%	14.0%	x
O=C(CSc1nc2ccccc2[nH]1)NCc1ccco1	-0.7	-12.6%	-15.2%	-17.8%	16.3%[9.24 µM]	0.7%
COc1ccc(Nc2ncc(C(=O)N3CCN(c4ccc(OC)cc4)CC3)c3ccccc23)cc1	x	23.1µM*	16.4µM*	x	x	x
CC1CCCCN1C(=O)c1ccc(C(=O)c2ccccc2)cc1 (configuration not stated)	6.3	u	14.6µM*	1.3%	-1.0%	-2.7%
CC1CCN(C(=O)c2ccc(NC3=C(Cl)C(=O)N(Cc4ccccc4)C3=O)cc2)CC1	-93.0*	18.4µM*	11.6µM*	-12.4%	-27.6%	u
CCn1c(SCC(=O)N(C(C)C)C(C)C)nnc1-c1cc2ccccc2cc1O	-8.5	23.1µM*	18.4µM*	-1.5%	-17.6%	1.6%
CC1=N/C(=C\c2ccc([N+](=O)[O-])cc2)C(=O)N1c1ccc(F)cc1F	6.9	u	18.4µM*	u	-7.8%	-0.3%
COc1ccc(CC(=O)OC(C)C(=O)Nc2c(C)n(C)n(-c3ccccc3)c2=O)cc1OC (configuration not stated)	13.8	-2.1%	12.1%	3.7%[9.24 µM]	7.7%	-5.7%
Cc1ccc(C)c(NC(=O)Cn2cc(C(=O)C3CC3)c3ccccc32)c1	7.3	u	u	-12.0%	-21.3%	0.3%
CCCCCc1ccc(OCCCC[n+]2ccc(C)cc2)c(CCCCC)c1	-99.8*	1.03µM*	0.461µM*	6.51µM*	6.51µM*	-13.6%
O=C1NC(=S)NC(=O)C1Nc1ccc(Cl)cc1	-23.8	u	7.31µM*	-4.1%	1.4%	-7.8%
